“And” between values parts separate entries of the source, which are not always exact repeats. Equal entries are not always repeated. Hit rate of the full screen: of about 5,500 compounds, about 2,000 (36%) were called active. Not shown: some 18% with an inconclusive outcome. Rule as the data show it: active = normalized growth mostly below about 0.91 (no sharp cut-off); inconclusive = no clear call, values can overlap the other calls; inactive = mostly above about 0.92. The list shows a part of the results.
Test: chemical genetic growth profiling, strain panel (AID 1159580);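 also: tested at 20 µM; growth read once vehicle control cultures reached saturation at 30 °C; 1 = growth at the plate median or of vehicle wells; lower values mean less growth of the strain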
Conditions: S. cerevisiae deletion strains, growth OD

Measured: normalized growth

Cc1onc(-c2c(Cl)cccc2Cl)c1C(=O)N[C@@H]1C(=O)N2[C@@H]1SC(C)(C)[C@@H]2C(=O)O
inactive: locus YAL013W, strain DEP1, stronger effect = lower value 1.02 | locus YAL021C, strain ccr4, stronger effect = lower value 0.969 | locus YAL026C, strain drs2, stronger effect = lower value 1.02 | locus YAL030W, strain snc1, stronger effect = lower value 0.994 | locus YBL061C, strain skt5, stronger effect = lower value 0.991 | locus YBR009C, strain hhf1, stronger effect = lower value 1 | locus YBR021W, strain FUR4, stronger effect = lower value 1.03 | locus YBR023C, strain chs3, stronger effect = lower value 0.986 | locus YBR171W, strain sec66, stronger effect = lower value 0.993 | locus YBR229C, strain ROT2, stronger effect = lower value 1.01 | locus YBR231C, strain swc5, stronger effect = lower value 0.963 | locus YBR279W, strain paf1, stronger effect = lower value 0.993 | locus YCL011C, strain gbp2, stronger effect = lower value 1.01 | locus YCL016C, strain dcc1, stronger effect = lower value 1.03 | locus YCL029C, strain bik1, stronger effect = lower value 0.996 | locus YCL069W, strain vba3, stronger effect = lower value 0.995 | locus YCR088W, strain abp1, stronger effect = lower value 0.975 | locus YDL005C, strain med2, stronger effect = lower value 0.995 | locus YDL035C, strain GPR1, stronger effect = lower value 1.04 | locus YDL040C, strain nat1, stronger effect = lower value 0.988 | locus YDL074C, strain BRE1, stronger effect = lower value 1.01 | locus YDL101C, strain DUN1, stronger effect = lower value 1.01 | locus YDL134C, strain PPH21, stronger effect = lower value 1.05 | locus YDL185W, strain tfp1, stronger effect = lower value 0.991 | locus YDL192W, strain arf1, stronger effect = lower value 0.993 | locus YDR001C, strain nth1, stronger effect = lower value 0.97 | locus YDR069C, strain doa4, stronger effect = lower value 0.991 | locus YDR101C, strain arx1, stronger effect = lower value 0.994 | locus YDR137W, strain rgp1, stronger effect = lower value 0.991 | locus YDR150W, strain NUM1, stronger effect = lower value 1.02 | locus YDR159W, strain sac3, stronger effect = lower value 0.975 | locus YDR162C, strain NBP2, stronger effect = lower value 1.02 | locus YDR195W, strain ref2 0.889 | locus YDR297W, strain sur2, stronger effect = lower value 0.973 | locus YDR318W, strain mcm21, stronger effect = lower value 0.995 | locus YDR334W, strain swr1, stronger effect = lower value 0.948 | locus YDR335W, strain msn5, stronger effect = lower value 0.967 | locus YDR388W, stronger effect = lower value 1 | locus YDR392W, strain spt3, stronger effect = lower value 1.12 | locus YDR502C, strain sam2, stronger effect = lower value 0.996 | locus YEL003W, strain gim4, stronger effect = lower value 0.973 | locus YEL037C, strain rad23, stronger effect = lower value 0.995 | locus YEL061C, strain CIN8 (second series), stronger effect = lower value 0.971 | locus YEL061C, strain CIN8, stronger effect = lower value 1.01 | locus YER015W, strain faa2, stronger effect = lower value 0.991 | locus YER016W, strain bim1, stronger effect = lower value 0.997 | locus YER110C, stronger effect = lower value 0.992 | locus YER111C, strain swi4, stronger effect = lower value 0.998 | locus YER155C, strain BEM2 (second series), stronger effect = lower value 0.973 | locus YER155C, strain BEM2, stronger effect = lower value 1.01 | locus YER167W, strain BCK2, stronger effect = lower value 1.02 | locus YFR010W, strain ubp6, stronger effect = lower value 0.97 | locus YGL078C, strain dbp3, stronger effect = lower value 1 | locus YGL086W, strain mad1, stronger effect = lower value 1.01 | locus YGL167C, strain pmr1, stronger effect = lower value 0.976 | locus YGL173C, strain kem1, stronger effect = lower value 0.961 | locus YGL227W, strain vid30, stronger effect = lower value 0.981 | locus YGL240W, strain doc1, stronger effect = lower value 0.951 | locus YGL248W, strain PDE1, stronger effect = lower value 1.01 | locus YGL253W, strain hxk2, stronger effect = lower value 1.02 | locus YGR078C, strain PAC10, stronger effect = lower value 1.01 | locus YGR135W, strain pre9, stronger effect = lower value 0.976 | locus YGR229C, strain SMI1, stronger effect = lower value 1.02 | locus YGR252W, strain gcn5, stronger effect = lower value 0.946 | locus YHR013C, strain ard1, stronger effect = lower value 1.02 | locus YHR027C, strain rpn1, stronger effect = lower value 0.997 | locus YHR030C, strain SLT2, stronger effect = lower value 1.01 and 1.06 | locus YHR079C, strain IRE1 (second series), stronger effect = lower value 0.989 | locus YHR079C, strain IRE1, stronger effect = lower value 1.02 | locus YHR094C, strain hxt1, stronger effect = lower value 0.994 | locus YHR129C, strain ARP1, stronger effect = lower value 1.02 | locus YHR142W, strain chs7, stronger effect = lower value 1.02 | locus YHR200W, strain rpn10, stronger effect = lower value 0.991 | locus YIL066C, strain RNR3, stronger effect = lower value 1.02 | locus YIL073C, strain SPO22, stronger effect = lower value 0.988 | locus YIL125W, strain kgd1, stronger effect = lower value 0.998 | locus YIR030C, strain dcg1, stronger effect = lower value 1.01 | locus YJL092W, strain hpr5, stronger effect = lower value 0.99 | locus YJL095W, strain BCK1 (second series), stronger effect = lower value 0.983 | locus YJL095W, strain BCK1, stronger effect = lower value 1 and 1.04 | locus YJL115W, strain asf1, stronger effect = lower value 0.979 | locus YJL129C, strain trk1, stronger effect = lower value 0.972 | locus YJL134W, strain LCB3, stronger effect = lower value 1.01 | locus YJL154C, strain vps35, stronger effect = lower value 0.978 | locus YJL164C, strain tpk1, stronger effect = lower value 1.02 | locus YJL166W, strain qcr8, stronger effect = lower value 0.957 | locus YJL168C, strain set2, stronger effect = lower value 0.988 | locus YJL187C, strain SWE1 (second series), stronger effect = lower value 1.01 | locus YJL187C, strain SWE1, stronger effect = lower value 0.987 | locus YJR043C, strain POL32, stronger effect = lower value 1.04

Source: PubChem BioAssay AID1159580 (chemical genetic matrix, 2015)
